Compound activity: PubChem, Buhrlage Lab, Dana-Farber Cancer Institute and Novartis Institutes for BioMedical Research (Cambridge, Mass)
USP17 block: human USP17-like deubiquitinase inhibition; inhibition, % at 50 µM; purified USP17, Ub-rhodamine cleavage fluorescence, 3 h; actives 6.5% (n = 47,000); AID 1645855
USP10 block: blocks human USP10 ubiquitin-rhodamine cleavage | purified USP10, Ub-rhodamine fluorescence, 60 min | inhibition, % at 20 µM | actives 1.1% (n = 47,000) | AID 1645856
USP8 inh: human USP8 deubiquitinase inhibition; P40818; purified USP8, Ub-rhodamine cleavage fluorescence, 30 min; inhibition, % at 20 µM; actives 4.2% (n = 47,000); AID 1645853
USP28 block: human USP28 deubiquitinase inhibition; Q96RU2; AID 1645857; actives 3% (n = 47,000); inhibition, % at 25 µM; purified USP28, Ub-rhodamine cleavage fluorescence, 30 min
USP30 inh: inhibitors of human USP30 deubiquitinase | Q70CQ3 | purified USP30, Ub-rhodamine cleavage fluorescence | inhibition, % at 25 µM | actives 5.3% (n = 47,000)
Target sequence (Q70CQ3 whole entry, looked up): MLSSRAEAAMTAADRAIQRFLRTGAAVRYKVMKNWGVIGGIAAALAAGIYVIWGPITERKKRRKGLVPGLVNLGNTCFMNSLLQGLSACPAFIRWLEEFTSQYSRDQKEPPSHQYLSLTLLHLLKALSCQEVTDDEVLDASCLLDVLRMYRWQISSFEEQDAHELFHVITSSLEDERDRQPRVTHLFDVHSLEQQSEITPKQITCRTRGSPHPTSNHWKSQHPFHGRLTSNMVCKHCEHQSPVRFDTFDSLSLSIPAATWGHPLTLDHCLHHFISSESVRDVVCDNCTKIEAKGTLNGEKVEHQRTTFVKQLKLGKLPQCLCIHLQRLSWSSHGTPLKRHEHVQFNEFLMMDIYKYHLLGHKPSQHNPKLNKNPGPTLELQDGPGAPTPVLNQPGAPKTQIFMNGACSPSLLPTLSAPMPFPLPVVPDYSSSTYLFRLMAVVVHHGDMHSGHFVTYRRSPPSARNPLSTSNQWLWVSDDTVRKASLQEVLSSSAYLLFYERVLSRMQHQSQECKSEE
* = called active by the depositor; . = not tested or not shown. Shown are actives, neighbours in structure and some others; about 14% of the full set was active somewhere. Rule as the data show it: active = inhibition above about 30%; inactive = the rest.

SMILES | USP17 block | USP10 block | USP8 inh | USP28 block | USP30 inh
CC(C)CN1C[C@H]2CCN(C(=O)COc3ccccc3)CC[C@H]2S1(=O)=O | 10.1 | 0.7 | -0.5 | 13.9 | 26.9
CCOC(=O)c1cc(NC(=O)c2ccc(F)cc2)ccc1N1CCOCC1 | -23.9 | -2.9 | -11.0 | . | .
CSc1cccc(NC(=O)CNC(=O)c2cc3ccccc3o2)c1 | 65.3* | 5.1 | 1.8 | 13.4 | -27.5
O=C(NCc1ccccc1F)Nc1ccccc1[N+](=O)[O-] | 73.5* | 3.5 | -39.7 | 25.2 | 56.5*
Cc1noc(C2CN(C(=O)NCc3ccccc3)CC23CCOCC3)n1 (centres undefined) | -11.1 | 0.4 | -147.3 | 1.3 | 2.6
O=C(NCc1ccc2c(c1)OCO2)c1cn2cc(Cl)ccc2n1 | 47.5* | 1.2 | 7.3 | -18.5 | 28.7
CC(C)OC(=O)c1cc2c(ccn2-c2ccc(F)cc2)n1CC(=O)N(Cc1ccccc1)c1ccc(F)cc1 | -9.4 | -9.5 | 2.6 | -9.9 | -71.5
O=C(Nc1nc(-c2ccccc2)ns1)c1ccc2ncsc2c1 | 41.2* | 35.9* | 16.7 | 9.5 | 12.3
Cc1cc(C)c(C(=O)CSc2nnc(-c3ccccc3)o2)cc1C | 5.4 | -4.2 | 56.3* | -16.3 | -57.3
CCN(CC)c1ccc(C(=O)CN2CCC(S(=O)(=O)c3ccc(-c4ccco4)cc3)CC2)cc1 | 31.2* | -5.8 | -4.6 | 9.6 | -10.4
Cc1ccc2[nH]c(=O)c(-c3nc4ccccn4c3NCc3ccccc3)cc2c1 | 16.9 | 24.4 | 0.9 | -3.2 | -11.1
COc1ccc(OC)c(C(=O)CSc2nc3nc(C)c(Br)cc3[nH]2)c1 | 49.8* | -3.3 | -9.0 | 0.0 | -20.4
COc1ccc(-c2nc3ncccc3o2)cc1NC(=O)COc1ccccc1Cl | -0.1 | 3.8 | -4.0 | -3.1 | -4.8
Cc1cccc(NC(=O)c2ccc(N3CCCC3)nn2)c1 | -9.0 | 2.2 | -24.3 | 11.7 | 31.8*
O=C(Nc1ccc2c(c1)OCO2)c1ccc(-c2ccc(N3CCOCC3)nn2)cc1 | -2.3 | 1.9 | -1.0 | -15.1 | -0.9
COc1ccccc1[C@]1(C(=O)N2CCOCC2)C[C@H]1COc1ccccc1 | 1.3 | -1.4 | 0.6 | 8.0 | 18.2
CC(=O)Nc1ccc(NC(=O)CC2N=C(N3CCN(c4ccccc4)CC3)NC2=O)cc1 (centres undefined) | -16.1 | -0.2 | -5.9 | -49.0 | -15.2
COc1cccc(C(=O)Nc2cnc(-c3ccccc3)nc2)c1 | 3.6 | 1.0 | 3.3 | 3.5 | 1.3
Cc1ccc(CNC(=O)Cn2c(=O)cc(-c3nc(C)no3)c3ccccc32)cc1 | 42.2* | 3.9 | 6.3 | -6.4 | -7.4
COc1ccc(OCc2nc(-c3ccc(N4CCCCCC4)nc3)no2)cc1 | 5.0 | -5.4 | 43.5* | -16.0 | -253.5
O=C(Nc1ccc(N2CCOCC2)cc1)c1ccc(CO)cc1 | 8.7 | -0.2 | 1.0 | 13.4 | 10.1
O=C(Nc1ccc(CN2CCOCC2)cc1)c1cccc([N+](=O)[O-])c1 | -31.5 | -1.2 | -1.6 | 0.0 | -3.2
COc1ccc(CN2C(=O)C(CC(=O)Nc3ccc(C)cc3)n3c2nc2ccccc23)cc1 (centres undefined) | 1.7 | 3.4 | 3.2 | -0.3 | -2.6
CC(=O)N(O)[C@@H]1c2cc(C#N)ccc2OC(C)(C)[C@H]1O | 4.1 | 2.0 | 33.9* | -1.5 | 11.4
COc1ccc(C(=O)/C=C\c2cn(CCC(=O)O)nc2-c2ccc(OC)c(OC)c2)cc1 | -3.6 | 4.1 | 0.0 | 9.0 | 13.6
SMILES | USP17 block | USP10 block | USP8 inh | USP28 block | USP30 inh
CC(=O)c1cccc(NC(=O)C2CCCN(S(=O)(=O)c3cccs3)C2)c1 (centres undefined) | -3.6 | -4.5 | -2.8 | -6.8 | -17.0
O=C1/C(=C/c2ccc(F)cc2)Cc2ccccc21 | 2.5 | 9.8 | 6.2 | 2.8 | 18.4
C/C(=C\c1ccccc1)CN1CCC(O)(c2ccc(C)cc2)CC1 | 12.8 | 2.0 | 34.4* | 11.3 | 11.7
Cc1ccc2c(c1)N(C(=O)Cn1cc(S(=O)(=O)N3CCCC3)ccc1=O)CCO2 | -1.1 | -0.4 | 4.1 | 0.1 | 9.6
COc1ccc(OC)c(C(=O)COC(=O)c2ccc3ccccc3n2)c1 | 26.5 | 2.3 | 19.0 | 12.4 | -0.4
CCc1nnc(-c2ccc3ccn(CC(=O)N4CCN(c5ccccn5)CC4)c3c2)o1 | 75.9* | 33.0* | 91.9* | 30.9* | 38.6*
O=C(COC(=O)C1(c2ccccc2F)CCCC1)Nc1ccc2c(c1)OCCO2 | 18.3 | 6.7 | 12.4 | 25.2 | 28.9
CC1=C(c2ccc(F)cc2)S(=O)(=O)N=C1Nc1ccc(Cl)cc1 | 55.7* | 4.1 | 0.4 | 5.2 | 0.1
O=C(CSc1n[nH]c(-c2ccccc2Cl)n1)Nc1ccc2c(c1)OCCO2 | -4.9 | 4.1 | -39.1 | 38.1* | 0.3
COc1ccccc1CNC(=O)c1oc(=O)c2ccccc2c1-c1ccc(C)cc1 | 21.4 | 13.0 | 10.4 | 25.1 | 39.8*
Cc1cccc(OCCn2c(CCNC(=O)C3CCCCC3)nc3ccccc32)c1 | 41.7* | 31.7* | 48.5* | 11.4 | 78.7*
c1ccc2c(c1)CCN(Cc1nc(-c3ccc(N4CCOCC4)nc3)no1)C2 | -1.4 | -5.6 | 35.5* | 12.1 | -2.9
Cc1c(-c2noc(-c3ccccn3)n2)nnn1-c1ccc(F)cc1 | 71.7* | -1.7 | -3.6 | -0.1 | 60.5*
O=C(Cc1ccccc1)Nc1nc(-c2ccccc2)ns1 | 2.8 | 2.9 | -0.2 | 20.6 | 36.9*
O=C(CC1SCCNC1=O)Nc1cccc2ccccc12 (centres undefined) | 0.1 | -2.8 | -26.8 | -9.9 | -8.0
COc1cc(OC)cc(C(=O)Nc2ccc(O)c(-c3nc4cnccc4o3)c2)c1 | 35.2* | -1.0 | -4.2 | 10.7 | -0.1
COc1ccc2nc(-c3ccc(NC(=O)c4cccc(OC)c4OC)cc3)cn2n1 | 80.5* | 10.0 | 3.7 | -2.9 | -28.1
O=C(CCCn1c(=O)c2ccccc2n(Cc2cc(=O)n3ccccc3n2)c1=O)NCc1ccco1 | -2.4 | -3.3 | -19.1 | -0.5 | -4.3
O=C1NCc2ccccc2CC12CCN(Cc1cccc3ccccc13)C2 (centres undefined) | 10.0 | 8.5 | 6.2 | 19.9 | 31.6*
CCOC(=O)c1csc(NC(=O)c2cc(-c3ccccc3)nc3ccccc23)n1 | 8.4 | 7.1 | 22.5 | 5.9 | 6.7
Cc1nnc(Nc2cccc(C3CCCN(CC(N)=O)C3)n2)s1 (centres undefined) | 7.9 | 3.5 | 5.1 | 11.2 | 30.1*
Cc1ccccc1CNC(=O)CCn1cnc2c(-c3ccccc3)noc2c1=O | -8.8 | 6.1 | 37.9* | 5.6 | 42.9*
O=C(CN1C(=O)COc2cc(Cl)ccc21)NC1CC1 | 2.3 | -2.2 | -1.5 | -1.6 | 0.6
CC(C)Cc1nc2sc3c(SCCc4ccccc4)ncnc3c2c2c1CCC2 | 12.6 | -0.1 | 2.1 | 14.4 | 15.7
C=C1C(=O)O[C@@H]2C(=O)O[C@@H](CCCCCCCC)[C@H]12 | 14.3 | 7.3 | 8.9 | -2.3 | 7.6
